PubChem BioAssay
For some assays here: Measured potencies and affinities stand elsewhere. Active and inactive are the calls of the source. Unless noted, no rule for the calls is given here.

Legend:
[1] = antimalarial activity against Dd2 strain (AID 2302;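 active = growth inhibition above 50% at the single 2 µM test dose, taken to imply half-maximal potency below 2 µM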;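 also: 0% = DMSO untreated growth and 100% = chloroquine plus artemisinin killed control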); conditions: P. falciparum Dd2 in RBCs, LDH growth readout, 72 h; at 2 µM; hits give high values
[2] = HepG2 cytotoxicity, primary screen, cytotoxicity control for P. falciparum antimalarial project, cell-based, ATP luminescence (AID 2303;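 active = inhibition above 50%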;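 also: 0% = DMSO wells and 100% = digitonin-killed cells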); conditions: HepG2 viability, 24-48 h, at 10 µM, hits give high values
[3] = target: L-lactate dehydrogenase (Plasmodium falciparum (isolate CDC / Honduras)) (UniProt Q27743); assay: PfLDH activity inhibition – cell lysate, 3D7 strain, counter-screen for P. falciparum growth inhibition project (AID 2304);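 also: 0% = vehicle and 100% = reference inhibitor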; conditions: P. falciparum 3D7 crude extract, LDH APAD/NBT absorbance; at 2 µM; hits give high values
Chain of L-lactate dehydrogenase (Plasmodium falciparum (isolate CDC / Honduras)) (Q27743 whole entry, looked up): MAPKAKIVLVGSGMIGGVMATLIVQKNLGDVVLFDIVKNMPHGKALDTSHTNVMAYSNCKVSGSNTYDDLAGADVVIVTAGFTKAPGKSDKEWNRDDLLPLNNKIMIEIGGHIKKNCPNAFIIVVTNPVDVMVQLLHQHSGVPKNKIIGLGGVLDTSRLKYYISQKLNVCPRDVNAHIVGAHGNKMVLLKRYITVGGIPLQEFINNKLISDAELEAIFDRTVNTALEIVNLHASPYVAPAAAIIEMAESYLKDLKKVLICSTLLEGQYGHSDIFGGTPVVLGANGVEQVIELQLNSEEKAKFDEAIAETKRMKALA

[4] = inhibition of 3D7 malaria parasite growth – strain 3D7 (AID 2306);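 also: 0% = DMSO wells and 100% = chloroquine plus artemisinin control wells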; conditions: P. falciparum 3D7 erythrocytic growth, LDH absorbance, 72 h; at 2 µM; hits give high values
[5] = target: Calcium-dependent protein kinase 1 (Plasmodium falciparum (isolate 3D7)) (UniProt P62344); assay: PfCDPK1 kinase inhibitors, biochemical, TCAMS library (AID 1159585; cut-off not given, nearly all actives have IC50 up to about 0.98 µM;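 also: inhibitors leave more ATP so luminescence rises with inhibition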); conditions: recombinant PfCDPK1, Kinase-Glo ATP depletion luminescence
Chain of Calcium-dependent protein kinase 1 (Plasmodium falciparum (isolate 3D7)) (P62344 whole entry, looked up): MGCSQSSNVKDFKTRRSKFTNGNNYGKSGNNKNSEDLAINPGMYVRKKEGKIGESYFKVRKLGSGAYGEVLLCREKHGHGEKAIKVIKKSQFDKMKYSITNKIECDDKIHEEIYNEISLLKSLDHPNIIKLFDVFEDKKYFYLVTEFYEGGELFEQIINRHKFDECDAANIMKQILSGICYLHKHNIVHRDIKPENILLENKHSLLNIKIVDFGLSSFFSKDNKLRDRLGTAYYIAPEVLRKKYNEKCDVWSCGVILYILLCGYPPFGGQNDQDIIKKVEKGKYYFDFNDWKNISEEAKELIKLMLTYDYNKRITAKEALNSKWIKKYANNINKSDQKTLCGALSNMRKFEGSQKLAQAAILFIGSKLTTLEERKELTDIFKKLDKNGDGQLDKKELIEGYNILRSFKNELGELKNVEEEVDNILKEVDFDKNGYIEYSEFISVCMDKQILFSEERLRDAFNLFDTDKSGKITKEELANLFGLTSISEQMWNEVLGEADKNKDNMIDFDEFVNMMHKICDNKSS

[6] = target: Plasmodium falciparum protein kinase 6 (PK6, PF3D7_1337100) (UniProt Q8IDW1); assay: PfPK6 kinase inhibitors, biochemical, TCAMS library (AID 1159586); conditions: recombinant PfPK6, Kinase-Glo ATP depletion luminescence
Chain of Plasmodium falciparum protein kinase 6 (PK6, PF3D7_1337100) (Q8IDW1 1-305): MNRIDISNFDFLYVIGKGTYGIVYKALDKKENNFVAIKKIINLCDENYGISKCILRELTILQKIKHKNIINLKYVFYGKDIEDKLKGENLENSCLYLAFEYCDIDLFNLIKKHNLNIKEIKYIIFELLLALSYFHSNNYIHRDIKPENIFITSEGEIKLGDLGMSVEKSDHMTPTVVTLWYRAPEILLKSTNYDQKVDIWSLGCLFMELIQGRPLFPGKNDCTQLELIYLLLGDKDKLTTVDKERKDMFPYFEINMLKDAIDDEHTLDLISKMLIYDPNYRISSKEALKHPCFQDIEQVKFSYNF

[7] = target: Protein kinase 7 (PK7), Plasmodium falciparum 3D7 (PF3D7_0213400) (UniProt Q7YTF7); assay: inhibition of Plasmodium PK7 catalytic activity – biochemical, TCAMS antimalarial set, Kinase-Glo luminescence (AID 1159587); conditions: recombinant PfPK7, Kinase-Glo ATP depletion luminescence
Chain of Protein kinase 7 (PK7), Plasmodium falciparum 3D7 (PF3D7_0213400) (Q7YTF7 1-343): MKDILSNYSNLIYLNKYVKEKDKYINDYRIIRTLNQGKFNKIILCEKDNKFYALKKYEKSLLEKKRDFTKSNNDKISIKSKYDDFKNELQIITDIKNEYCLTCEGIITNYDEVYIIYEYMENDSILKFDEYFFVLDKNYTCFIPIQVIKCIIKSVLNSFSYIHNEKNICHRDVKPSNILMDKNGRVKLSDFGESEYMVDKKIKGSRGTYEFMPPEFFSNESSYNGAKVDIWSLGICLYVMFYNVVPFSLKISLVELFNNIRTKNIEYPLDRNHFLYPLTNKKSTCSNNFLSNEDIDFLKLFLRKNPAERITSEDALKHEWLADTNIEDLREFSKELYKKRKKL

[8] = target: Calcium-dependent protein kinase 4 (Plasmodium falciparum (isolate 3D7)) (UniProt Q8IBS5); assay: PfCDPK4 kinase inhibitors, biochemical, TCAMS library (AID 1159588; cut-off not given, nearly all actives have IC50 up to about 0.91 µM); conditions: recombinant PfCDPK4, Kinase-Glo ATP depletion luminescence
Chain of Calcium-dependent protein kinase 4 (Plasmodium falciparum (isolate 3D7)) (Q8IBS5 whole entry, looked up): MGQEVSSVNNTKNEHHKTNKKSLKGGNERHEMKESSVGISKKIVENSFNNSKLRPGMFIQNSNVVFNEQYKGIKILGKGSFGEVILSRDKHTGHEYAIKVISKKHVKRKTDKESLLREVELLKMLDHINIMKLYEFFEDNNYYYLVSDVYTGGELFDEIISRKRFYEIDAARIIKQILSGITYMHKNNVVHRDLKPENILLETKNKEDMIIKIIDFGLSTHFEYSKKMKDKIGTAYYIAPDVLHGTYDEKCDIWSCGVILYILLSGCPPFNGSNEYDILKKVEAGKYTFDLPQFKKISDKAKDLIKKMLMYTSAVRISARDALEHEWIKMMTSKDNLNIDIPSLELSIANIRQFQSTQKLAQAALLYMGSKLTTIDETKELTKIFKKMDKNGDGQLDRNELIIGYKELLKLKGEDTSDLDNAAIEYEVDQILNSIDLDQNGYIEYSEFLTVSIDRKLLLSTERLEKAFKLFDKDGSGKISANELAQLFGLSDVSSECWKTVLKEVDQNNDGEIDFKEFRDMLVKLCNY

CC(C)c1ccc2c(c1)c(SC(C)(C)C)c(CC(C)(C)C#N)n2Cc1ccc(Cl)cc1
inactive: inhibition [2] -3% | inhibition [3] 8% | outcome [5] | outcome [6] | outcome [7] | outcome [8]
active: growth inhibition [1] 95% | growth inhibition [4] 96%

CC(C)CCC[C@@H]([C@@H](CC1CCCCC1)C(=O)N[C@@H](CCCCNC(=O)OCc1ccccc1)C(=O)Nc1nccs1)N(O)C=O
inactive: inhibition [2] -4% | inhibition [3] 3% | outcome [5] | outcome [6] | outcome [7] | outcome [8]
active: growth inhibition [1] 90% | growth inhibition [4] 98%

COCC(=O)Nc1nc2ccccc2[nH]1
active: growth inhibition [4] 98%
inactive: growth inhibition [1] 1% | inhibition [2] -14% | inhibition [3] -5% | outcome [5] | outcome [6] | outcome [7] | outcome [8]

COc1ccc(CCNC(C)Cc2ccc(C(=O)Nc3ccc(CC(C)NCCc4cccc(Cl)c4)cc3)cc2)cc1 (stereo not given)
active: growth inhibition [1] 89% | inhibition [2] 99% | growth inhibition [4] 101%
inactive: inhibition [3] -10% | outcome [5] | outcome [6] | outcome [7] | outcome [8]

O=S(=O)(c1ccccc1)n1ccc2cc(Nc3ncnc4cc(C#C[C@H]5CCCN5)sc34)ccc21
inactive: inhibition [3] -3% | outcome [5] | outcome [6] | outcome [7] | outcome [8]
active: growth inhibition [1] 56% | inhibition [2] 50% | growth inhibition [4] 85%

Cc1onc(-c2ccccc2)c1-c1nc(NCCC(c2ccccc2)c2ccccc2)no1
inactive: inhibition [2] -4% | inhibition [3] -7% | outcome [5] | outcome [6] | outcome [7] | outcome [8]
active: growth inhibition [1] 78% | growth inhibition [4] 100%

Cc1cc(OCCN2CCCCC2)ccc1NC(=O)c1cccc2c(=O)n(Cc3ccc(Cl)cc3)cnc12
active: growth inhibition [1] 56% | inhibition [2] 100% | growth inhibition [4] 88%
inactive: inhibition [3] 0% | outcome [5] | outcome [6] | outcome [7] | outcome [8]

c1ccc(CNCc2ccc(-c3ccc(-c4nc5ccccc5[nH]4)cc3)cc2)cc1
inactive: inhibition [2] 32% | inhibition [3] 1% | outcome [5] | outcome [6] | outcome [7] | outcome [8]
active: growth inhibition [1] 93% | growth inhibition [4] 101%

CCNc1cc(C)nc(Nc2ccc(F)cc2)n1
active: growth inhibition [1] 57% | growth inhibition [4] 101%
inactive: inhibition [2] 1% | inhibition [3] -7% | outcome [5] | outcome [6] | outcome [7] | outcome [8]

CC(C)(C)c1ccc(CN2CCC(CNC(=O)c3cc(-c4ccccc4Cl)cs3)C2)cc1 (stereo not given)
inactive: inhibition [2] 33% | inhibition [3] 1% | outcome [5] | outcome [6] | outcome [7] | outcome [8]
active: growth inhibition [1] 56% | growth inhibition [4] 101%

CC(Nc1ccc2c(c1)CCC2)C(=O)Nc1cc(C(F)(F)F)ccc1N1CCOCC1 (stereo not given)
active: growth inhibition [1] 100% | growth inhibition [4] 100%
inactive: inhibition [2] -3% | inhibition [3] -1% | outcome [5] | outcome [6] | outcome [7] | outcome [8]

Cc1cccc2[nH]c(-c3ccc(-c4cccc(C(=O)NCCc5cn(C)cn5)c4)s3)nc12
active: growth inhibition [4] 92%
inactive: growth inhibition [1] 17% | inhibition [2] 27% | inhibition [3] -7% | outcome [5] | outcome [6] | outcome [7] | outcome [8]

C[C@H](NC(=O)c1cc(-c2ccc(C(C)(C)C)cc2)no1)C(=O)O (tested in a mixture with another compound)
active: growth inhibition [1] 97% | growth inhibition [4] 91%
inactive: inhibition [2] 31% | inhibition [3] -4% | outcome [5] | outcome [6] | outcome [7] | outcome [8]

Clc1ccc2c(NCCc3ccccc3)ccnc2c1
active: growth inhibition [1] 99% | growth inhibition [4] 93%
inactive: inhibition [2] 31% | inhibition [3] -3% | outcome [5] | outcome [6] | outcome [7] | outcome [8]

c1ccc(Oc2ccc(Nc3ccnc4cc(-c5ccc(CN6CCNCC6)o5)ccc34)cc2)nc1
active: growth inhibition [1] 99% | growth inhibition [4] 100%
inactive: inhibition [2] 7% | inhibition [3] -1% | outcome [5] | outcome [6] | outcome [7] | outcome [8]

CCOc1ccc(-c2nc(NC(=O)Cc3cccc(OC)c3)sc2C)cc1
active: growth inhibition [4] 97%
inactive: growth inhibition [1] 28% | inhibition [2] 15% | inhibition [3] 3% | outcome [5] | outcome [6] | outcome [7] | outcome [8]

CCC1CCCCN1S(=O)(=O)c1ccc(NC(=O)c2cc(C)on2)cc1 (stereo not given)
active: growth inhibition [1] 53% | growth inhibition [4] 86%
inactive: inhibition [2] 0% | inhibition [3] 0% | outcome [5] | outcome [6] | outcome [7] | outcome [8]

CCCOc1cc(O)c(-c2n[nH]c(C)c2Oc2ccccc2)cc1CC
inactive: growth inhibition [1] 46% | inhibition [2] -14% | inhibition [3] 1% | outcome [5] | outcome [6] | outcome [7] | outcome [8]
active: growth inhibition [4] 91%

CN(C)CCOc1ccc(-n2c(-c3nonc3N)nc3cncc(-c4ccc(F)cc4)c32)cc1
inactive: growth inhibition [1] 7% | inhibition [2] 10% | inhibition [3] 5% | outcome [5] | outcome [6] | outcome [7] | outcome [8]
active: growth inhibition [4] 97%

Cc1[nH]c(C)c(-c2ccc(-c3ccc(Cl)cc3)nc2)c(=O)c1Br
active: growth inhibition [1] 96% | growth inhibition [4] 97%
inactive: inhibition [2] 21% | inhibition [3] 3% | outcome [5] | outcome [6] | outcome [7] | outcome [8]

Cc1noc(=O)c2ccc(NC(=O)C(O)(CSc3ccccc3)CC(C)C)cc12 (stereo not given)
active: growth inhibition [1] 89% | growth inhibition [4] 99%
inactive: inhibition [2] -15% | inhibition [3] 0% | outcome [5] | outcome [6] | outcome [7] | outcome [8]

CC(C)C(=O)NC(c1ccc(Cl)cc1)c1ccc2cccnc2c1O (stereo not given)
active: growth inhibition [1] 70% | inhibition [2] 53% | growth inhibition [4] 91%
inactive: inhibition [3] 3% | outcome [5] | outcome [6] | outcome [7] | outcome [8]

NC(=O)c1cccc(C(=O)Nc2cccc(-c3cccc(-c4nc5ccc(F)cc5[nH]4)c3)c2)c1
active: growth inhibition [1] 73% | growth inhibition [4] 100%
inactive: inhibition [2] 47% | inhibition [3] 1% | outcome [5] | outcome [6] | outcome [7] | outcome [8]

COc1ccc(C(=O)CCC(=O)N(Cc2ccc(-c3ccc(CNCCc4ccc(S(C)(=O)=O)cc4)cn3)cc2)Cc2ccc3c(c2)OCO3)cc1F
active: growth inhibition [4] 95%
inactive: growth inhibition [1] 41% | inhibition [2] 13% | inhibition [3] 3% | outcome [5] | outcome [6] | outcome [7] | outcome [8]

Cc1ccc(NC(=O)c2ccnc(N3CCN(c4ccncc4)CC3)c2)cc1F
inactive: growth inhibition [1] 12% | inhibition [2] 43% | inhibition [3] -2% | outcome [5] | outcome [6] | outcome [7] | outcome [8]
active: growth inhibition [4] 94%

COc1ccc(CN(C)CCCOc2ccc(NC(=O)c3cccc4c(=O)c5cccc(C)c5[nH]c34)cc2)cc1OC
inactive: inhibition [2] 3% | inhibition [3] 1% | outcome [5] | outcome [6] | outcome [7] | outcome [8]
active: growth inhibition [1] 62% | growth inhibition [4] 96%

CN(C(=O)Cc1ccc(Cl)cc1)C1CCN(CCCCCNC(=O)/C=C/c2ccc(Cl)c(Cl)c2)CC1
inactive: growth inhibition [1] 16% | inhibition [3] -6% | outcome [5] | outcome [6] | outcome [7] | outcome [8]
active: inhibition [2] 69% | growth inhibition [4] 83%

FC(F)(F)c1ccc2nc(-c3ccc(-c4ccc(CN5CCN(c6cnccn6)CC5)cc4)cc3)[nH]c2c1
inactive: inhibition [2] 21% | inhibition [3] -7% | outcome [5] | outcome [6] | outcome [7] | outcome [8]
active: growth inhibition [1] 50% | growth inhibition [4] 99%

O=C(Cc1cccs1)NCC(c1ccccc1Cl)c1c[nH]c2ccccc12 (stereo not given)
active: growth inhibition [1] 56% | growth inhibition [4] 91%
inactive: inhibition [2] 12% | inhibition [3] 1% | outcome [5] | outcome [6] | outcome [7] | outcome [8]

COC[C@H]1CCCN1Cc1ccc(-c2ccc(-c3nc4ccccc4[nH]3)s2)cc1
active: growth inhibition [1] 58% | growth inhibition [4] 95%
inactive: inhibition [2] 18% | inhibition [3] -2% | outcome [5] | outcome [6] | outcome [7] | outcome [8]

O=C(N[C@@H](Cc1ccccc1)CN1CCC(Oc2ccc(F)cc2)CC1)c1ccc(OCCCN2CCCCC2)cc1
active: growth inhibition [1] 92% | growth inhibition [4] 102%
inactive: inhibition [2] 38% | inhibition [3] 3% | outcome [5] | outcome [6] | outcome [7] | outcome [8]

CC(C)(C)c1ccc(NC(=O)c2cccc(CN3CCCN(Cc4ccsc4)CC3)c2)cc1
inactive: growth inhibition [1] 3% | inhibition [2] 33% | inhibition [3] -4% | outcome [5] | outcome [6] | outcome [7] | outcome [8]
active: growth inhibition [4] 96%

Cc1ccc(C(=O)Nc2cc(C(F)(F)F)cc(C(F)(F)F)c2)cc1[N+](=O)[O-]
inactive: inhibition [2] 17% | inhibition [3] 1% | outcome [5] | outcome [6] | outcome [7] | outcome [8]
active: growth inhibition [1] 61% | growth inhibition [4] 101%

CC(C)(CNC(=O)/C=C/c1ccc(C(F)(F)F)cc1)CNc1cc(=O)c2ccccc2[nH]1
inactive: growth inhibition [1] 27% | inhibition [2] -1% | inhibition [3] -6% | outcome [5] | outcome [6] | outcome [7] | outcome [8]
active: growth inhibition [4] 95%

COc1ccc2c(NN=Cc3ccc(OC)c4ccccc34)cc(C)nc2c1
inactive: inhibition [2] 3% | inhibition [3] -4% | outcome [5] | outcome [6] | outcome [7] | outcome [8]
active: growth inhibition [1] 99% | growth inhibition [4] 101%

Cc1cccc2[nH]c(-c3cccc(-c4cccc(NC(=O)c5cnn6cccnc56)c4)c3)nc12
inactive: growth inhibition [1] 17% | inhibition [2] 14% | inhibition [3] -3% | outcome [5] | outcome [6] | outcome [7] | outcome [8]
active: growth inhibition [4] 101%

CCc1cc2c(O)c([N+](=O)[O-])c(=O)oc2cc1OCCCCCOc1cc2oc(=O)c([N+](=O)[O-])c(O)c2cc1CC
inactive: growth inhibition [1] 0% | inhibition [2] 11% | inhibition [3] -1% | outcome [5] | outcome [6] | outcome [7] | outcome [8]
active: growth inhibition [4] 99%

CC(C)C[C@H]1C(=O)N[C@H](C2Cc3ccccc3C2)C(=O)N1[C@@H](C(=O)Nc1ccccc1OCc1ccccc1)c1ccc(F)cc1F
inactive: inhibition [2] 12% | inhibition [3] 5% | outcome [5] | outcome [6] | outcome [7] | outcome [8]
active: growth inhibition [1] 67% | growth inhibition [4] 90%

Cc1cnc(CNCc2ccc(S(=O)(=O)Nc3ccc(Oc4cccc(Cl)c4)cc3)cc2)cn1
active: growth inhibition [4] 97%
inactive: growth inhibition [1] -1% | inhibition [2] 4% | inhibition [3] 7% | outcome [5] | outcome [6] | outcome [7] | outcome [8]

CCCCC1(c2ccc(F)cc2)NC(=O)N(CC(=O)c2cc(C)n(Cc3ccco3)c2C)C1=O (stereo not given)
inactive: growth inhibition [1] 28% | inhibition [2] 6% | inhibition [3] -3% | outcome [5] | outcome [6] | outcome [7] | outcome [8]
active: growth inhibition [4] 82%
